uPA generation: cell surface uPA generation inhibition; cell surface uPA generation assay, qHTS; AID 540303; 330,000 tested, 0.31% active; Potency, µM (doses to about 38.3 µM), actives largely listed as inhibitors; active = well fitted inhibition curve with a large enough effect; inconclusive = small, poorly fitted or top-dose-only effect; inactive = no such curve, though single readings can be large or run the other way; tested in mouse RAW 264.7 cells; also: nearly all actives have a fitted effect of over 55% in size
IL-2 act: activates IL-2 in a cell-based reporter assay; activation, % (series mostly up to about 46 µM); AID 652025; IL-2 activation reporter assay, cell-based qHTS; stimulated with anti-CD3/CD4/CD28 beads; in transgenic mouse T cells; 360,000 tested, 0.065% active; in the data active = activation above about 50%; inconclusive = mostly about 30% to 49%
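Unstimulated transgenic mouse T cells; 60-min compound exposure; bead-based TCR/CD4/CD28 stimulation; 18 h culture, 37 degrees C; dual fluorescence (EGFP, DsRed) plate cytometry.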
a7 integrin act: integrin-mediated muscular dystrophy alleviation activation | AID 624291 | Potency, µM (doses to about 38.3 µM), actives largely listed as activators | alpha7betagal myoblasts, beta-gal FDG fluorescence, 48 h | 350,000 tested, 0.064% active; also: nearly all actives have a fitted effect of over 60% in size
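alpha7betagal+/- myoblasts (passage 13, 250/well) treated 48 h at 37C with compounds at 1:260 dilution of DMSO stock. Lysed, then beta-galactosidase activity read as FDG fluorescence (ex 480/em 540) after 30 min, with pre-read for autofluorescence.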
ALOX12 inh: blocks human arachidonate 12S-lipoxygenase; 580,000 tested, 1.1% active; Potency, µM (top dose mostly 108 µM), most hits filed as inhibitors; AID 1671190; purified 12hLO, xylenol orange hydroperoxide absorbance
Target sequence (P18054 whole entry, looked up): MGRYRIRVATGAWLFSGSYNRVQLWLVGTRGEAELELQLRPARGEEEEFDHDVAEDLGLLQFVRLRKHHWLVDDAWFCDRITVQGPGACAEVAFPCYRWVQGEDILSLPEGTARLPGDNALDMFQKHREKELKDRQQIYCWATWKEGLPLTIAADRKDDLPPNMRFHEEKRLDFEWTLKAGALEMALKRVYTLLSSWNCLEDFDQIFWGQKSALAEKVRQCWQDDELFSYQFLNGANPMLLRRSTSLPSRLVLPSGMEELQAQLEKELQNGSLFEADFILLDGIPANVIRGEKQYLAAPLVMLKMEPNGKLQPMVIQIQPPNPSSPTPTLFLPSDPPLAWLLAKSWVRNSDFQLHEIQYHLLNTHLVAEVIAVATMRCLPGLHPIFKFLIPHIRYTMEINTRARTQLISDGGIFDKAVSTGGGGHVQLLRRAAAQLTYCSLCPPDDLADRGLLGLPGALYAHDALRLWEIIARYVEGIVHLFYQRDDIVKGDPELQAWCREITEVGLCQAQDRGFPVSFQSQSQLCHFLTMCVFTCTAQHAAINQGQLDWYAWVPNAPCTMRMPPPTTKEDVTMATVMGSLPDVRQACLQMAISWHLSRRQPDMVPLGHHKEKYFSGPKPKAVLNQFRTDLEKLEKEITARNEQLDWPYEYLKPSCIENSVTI
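Hydroperoxide product was detected by ferrous iron/xylenol orange as the 573 to 405 nm absorbance ratio. Arachidonic acid at 40 uM (final) was turned over for 30 min at room temperature by 150 nM human 12hLO, pH 7.0 Hepes buffer, after 15 min compound preincubation.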
Nrf2 ARE act: Nrf2 pathway activation; AID 624171; Potency, µM (top dose mostly 46.1 µM), most hits filed as activators; 410,000 tested, 0.31% active; AREc32 ARE-luciferase reporter (MCF7-derived line), luminescence, 24 h; also: nearly all actives have a fitted effect of over 65% in size
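For detection, Steady-Glo was added and plates sat 30 min at RT; before that, AREc32_Fluc cells grown overnight in OPTI-MEM/5% FBS had been treated with 23 nL compound for 24 hr at 37 deg C.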
Numbers stand for hits; ! = not confirmed by another sample; [ ] = remark or other dose. An excerpt weighted towards active compounds, which were near 1.5% of everything screened. Unless noted, calls follow the shape of the dose curve; as a rule, active = well fitted curve in the direction sought with a large enough effect; inconclusive = small, poorly fitted or top-dose-only effect, or another doubt; inactive = no such curve, though single readings can be large; an effect the other way counts as inactive or inconclusive.

Screening COc1cccc(N/C=C/C(=O)c2ccc(Cl)cc2)c1 returned uPA generation inactive, IL-2 act inactive, a7 integrin act inactive, ALOX12 inh inactive and Nrf2 ARE act inactive.
`O=C(Nc1ccc(Cl)cc1)c1sccc1-n1cccc1` gave uPA generation inactive, IL-2 act inactive, a7 integrin act inactive, ALOX12 inh inactive and Nrf2 ARE act 11.2µM.
COc1cc(OC)cc(C(=O)N2CCN(C(=O)c3cccc(F)c3)CC2)c1 was read as uPA generation inactive, IL-2 act inactive, a7 integrin act inactive, ALOX12 inh inactive and Nrf2 ARE act inactive.
For Cc1oc(-c2nc(C#N)c(NCc3ccc(F)cc3)o2)cc1S(=O)(=O)N(C)C the results were ALOX12 inh inactive.
O=C(NN=C1C2CC3CC(C2)CC1C3)c1ccc(Br)cc1 was read as ALOX12 inh inactive.
For O=C(O)c1cc(-c2cccc3ccccc23)nc2ccccc12 the results were uPA generation inactive, IL-2 act inactive, a7 integrin act inactive, ALOX12 inh inactive and Nrf2 ARE act inactive.
CCCCc1cc(=O)oc2c(C)c(OCC(=O)OC(C)C)ccc12 was read as ALOX12 inh inactive.
`COc1ccc(NC(=O)c2cnn(-c3ccc(C)c(C)c3)c2C2CCNCC2)cc1OC` gave ALOX12 inh inactive and Nrf2 ARE act inactive.
CCOC(=O)C1(Cc2ccc(Cl)cc2)CCN(C(=O)CC2=CCCCC2)CC1 was read as ALOX12 inh inactive.
Screening O=C(CN1CCC(Cc2ccccc2)CC1)N1CCc2ccccc2C1 returned uPA generation inactive, IL-2 act inactive, a7 integrin act inactive, ALOX12 inh 1µM and Nrf2 ARE act inactive.
`CC(SC1=NS(=O)(=O)c2ccccc21)C(=O)O` (configuration not stated) gave ALOX12 inh 0.71µM.
`Cc1cc(SCC(=O)N/N=C/c2ccc(O)c(O)c2)c(C)cc1Br` gave uPA generation inactive, IL-2 act inactive, a7 integrin act inactive, ALOX12 inh 6.31µM and Nrf2 ARE act inactive.
Cc1cc(OCCN2CCC(Cc3ccccc3)CC2)ccc1[N+](=O)[O-] was read as uPA generation inactive, IL-2 act inactive, a7 integrin act inactive, ALOX12 inh 6.3µM and Nrf2 ARE act inactive[9.22 µM].
Screening Cc1ccc(C)n1C1C(=O)N(Cc2ccc(C(C)C)cc2)c2ccc(F)cc21 (configuration not stated) returned ALOX12 inh 35µM.
`O=C(O)c1cc(-c2c[nH]c3ccccc23)nc2cc3ccccc3cc12` gave ALOX12 inh 13µM.
COc1ccc(N=C2NC(=O)/C(=C/c3ccco3)S2)cc1 was read as uPA generation inactive, IL-2 act inactive, a7 integrin act inactive, ALOX12 inh inconclusive and Nrf2 ARE act inactive.
For Cc1noc(-c2ccc(OC3CN(C(=O)Cc4cccs4)C3)cc2)n1 the results were ALOX12 inh 7.08µM.
`Cc1ccn2cc(-c3ccc(Br)cc3)nc2c1` gave uPA generation 2.82µM, IL-2 act inactive, a7 integrin act inactive, ALOX12 inh inactive and Nrf2 ARE act inactive.
Screening CCOc1ccccc1OCc1nn2c(C3COc4ccccc4O3)nnc2s1 (configuration not stated) returned ALOX12 inh 7.1µM.
`O=C1NC2=C(CCc3ccccc32)C(c2ccc(Br)cc2)N1` (configuration not stated) gave uPA generation inactive, IL-2 act inactive, a7 integrin act inactive, ALOX12 inh inconclusive and Nrf2 ARE act inactive.
For CCCCCNC(=O)c1cc(-c2ccc(OC)cc2)nc2ccccc12 the results were ALOX12 inh 31.6µM.
`C#CCOCCOCCOCCNc1nc(N2CCN(C(=O)[C@H](CC(N)=O)n3cc(C(N)[C@H](C)CC)nn3)CC2)nc(N2CCN(C(=O)[C@H](CC(N)=O)n3cc(C(N)[C@@H](C)CC)nn3)CC2)n1` (some centres not stated) gave uPA generation inactive, IL-2 act inactive, a7 integrin act inactive, ALOX12 inh 0.63µM and Nrf2 ARE act inactive.
For CN1CCC(NC[C@H]2O[C@@H]3C[C@@H](CC(=O)N4CCC(F)(F)C4)O[C@@H]3[C@@H]2O)CC1 the results were ALOX12 inh inactive.
For O=C(Nc1ccc(-c2nnc3n2CCCC3)cc1)c1ccc2ccccc2n1 the results were ALOX12 inh inactive.
Screening O=C(c1ccc(S(=O)(=O)Cc2cc(F)ccc2F)c([N+](=O)[O-])c1)N1CCCC1 returned uPA generation inactive, IL-2 act inactive, a7 integrin act inactive, ALOX12 inh inactive and Nrf2 ARE act 8.91µM.
N#C/C(=C\c1cc(Cl)cc(Cl)c1O)C(=O)NC1CCCCC1 was read as IL-2 act inactive, a7 integrin act inactive, ALOX12 inh 7.1µM and Nrf2 ARE act inactive.
For Cc1ccn2c(NCc3ccccc3)c(-c3cccc(SC4CCCCC4)c3)nc2c1 the results were uPA generation inactive, IL-2 act inactive, a7 integrin act inactive, ALOX12 inh inconclusive and Nrf2 ARE act inactive.
Screening CN(C)C(=O)c1ccc(NC(=O)c2cc(-c3ccco3)nc3ccccc23)cc1 returned uPA generation inactive, IL-2 act inactive, a7 integrin act inactive, ALOX12 inh 16µM! and Nrf2 ARE act 11µM.
For CCOc1cccc(C(=O)NC(=S)Nc2cccc(C)c2)c1 the results were uPA generation inactive, IL-2 act inactive, a7 integrin act inactive, ALOX12 inh 20µM and Nrf2 ARE act inactive.
`COc1ccc(C(=O)Nc2cccc3ccc(C)nc23)cc1` gave ALOX12 inh inactive.
For Cc1ccc(Cn2c(=N)c(S(=O)(=O)c3ccc(Br)cc3)cc3c(=O)n4ccccc4nc32)cc1 the results were uPA generation inactive, IL-2 act 95, a7 integrin act inactive and Nrf2 ARE act inactive.
CCOC(=O)c1c(NC(=O)C2=C(C)NC(=S)NC2c2ccc(C)cc2)sc(C)c1C (configuration not stated) was read as uPA generation inactive, IL-2 act inactive, a7 integrin act inactive, ALOX12 inh 17.8µM and Nrf2 ARE act inactive.
COc1cccc(Nc2nc(-c3cc4cc(Cl)ccc4oc3=O)cs2)c1 was read as ALOX12 inh inactive.
Screening CC(C)c1onc(C(=O)N2CCN(C(c3ccccc3)c3ccccc3)CC2)c1[N+](=O)[O-] returned uPA generation 3.2µM, IL-2 act inactive, a7 integrin act inactive, ALOX12 inh inactive and Nrf2 ARE act inactive.
Screening COc1ccc(/C=C/C(=O)C(C(N)=O)=C2SCCS2)cc1 returned uPA generation inactive, IL-2 act inactive, a7 integrin act inactive, ALOX12 inh inactive and Nrf2 ARE act inconclusive.
`CN1C[C@H](C(=O)Nc2cccc(F)c2)C[C@H]1c1cccc(C(F)(F)F)c1` gave ALOX12 inh 20µM.
Cc1ccc(C(=O)c2cc(O)c(O)c([N+](=O)[O-])c2)cc1 was read as ALOX12 inh 0.0544µM.
O=C(Nc1ccc(O)c(-c2nc3ccccc3o2)c1)c1cccc(F)c1 was read as ALOX12 inh inactive.
For Cc1nnsc1S(=O)c1ccc(Cl)c(Cl)c1 (configuration not stated) the results were uPA generation inactive, IL-2 act inactive, a7 integrin act inactive, ALOX12 inh inactive and Nrf2 ARE act 11µM.
O=C(NC1CCCc2c1[nH]c1ccccc21)c1ccccc1 (configuration not stated) was read as ALOX12 inh inactive.

Source: PubChem BioAssay
